Screening results as filed in PubChem.
Compounds with a hit are over-represented: about 2.5% of the library has one in this group of screens.
CHT block = inhibits the human high affinity choline transporter | AID 488975 | B-score at 10 µM | hit rate 0.86% among 310,000 | CHT-expressing cells, membrane potential dye, choline response; stronger effect = lower value;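 active = B-score over 3 SD under the library average, and starting fluorescence ratio not unusually high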;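 note: choline stimulus applied at its EC90 after an EC20 pre-addition; B-score computed on integrated fluorescence ratio after choline addition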
Target sequence (Q9GZV3 whole entry, looked up): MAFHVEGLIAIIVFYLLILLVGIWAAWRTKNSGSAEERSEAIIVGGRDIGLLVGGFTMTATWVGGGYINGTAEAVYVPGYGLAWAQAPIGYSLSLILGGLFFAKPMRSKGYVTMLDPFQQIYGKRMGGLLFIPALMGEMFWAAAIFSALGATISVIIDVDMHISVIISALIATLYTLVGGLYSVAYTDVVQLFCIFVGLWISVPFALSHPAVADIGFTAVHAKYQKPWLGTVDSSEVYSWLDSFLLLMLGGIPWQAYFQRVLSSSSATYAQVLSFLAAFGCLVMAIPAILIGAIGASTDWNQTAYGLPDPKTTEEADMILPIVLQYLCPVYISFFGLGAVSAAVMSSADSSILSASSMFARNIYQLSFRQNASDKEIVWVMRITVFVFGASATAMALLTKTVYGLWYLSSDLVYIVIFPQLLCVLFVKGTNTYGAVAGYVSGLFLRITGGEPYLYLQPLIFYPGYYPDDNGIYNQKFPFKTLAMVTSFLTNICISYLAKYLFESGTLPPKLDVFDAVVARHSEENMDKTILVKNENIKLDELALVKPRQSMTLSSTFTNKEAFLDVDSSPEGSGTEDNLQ
ANO1 activ = activates or potentiates the mouse TMEM16A chloride channel | HEK293 TMEM16A/YFP-H148Q/I152L, iodide quench fluorescence; stronger effect = lower value | B-score at 10 µM | hit rate 0.3% among 340,000;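 active = fluorescence-ratio B-score plate-corrected deviation score at least 3 library SD below zero, with starting fluorescence score within 5 deviations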;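 note: channel opened by trigger with iodide after compound preincubation; score built on the fluorescence ratio of max minus min over baseline; more negative score means more quench and so TMEM16A activation or potentiation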
TMEM16A inh = inhibitors of mouse TMEM16A calcium-activated chloride channel; Q8BHY3; hit rate 1.2% among 310,000; normalized B-score (activity score, 25-100; higher = stronger inhibition) at 10 µM; HEK293 TMEM16A/YFP iodide influx fluorescence, ionomycin;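 active = ratio plate-corrected score three or more library SD toward inhibition, starting fluorescence score within five deviations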;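 note: score derived from kinetic fluorescence span divided by baseline fluorescence per well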
PKA-R1A act = activates the PKA-R1A holoenzyme complex | activation, % at 11.4 µM | P00514+P68181 | AID 504707 | hit rate 0.083% among 340,000 | PKA-R1A dissociation, Cy5-IP20 fluorescence polarization; scaled: DMSO 0%, 113 µM cGMP 100%;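 active = percent activation above the mean of all tested compounds plus 3 SD, cut at about 19% in these data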;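 note: higher means more PKAc released from R1A so a rise in polarization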
CHT allo act = human CHT allosteric activation. Q9GZV3. CHT-expressing cells, membrane potential dye, choline EC20; stronger effect = higher value; LV-AA mutant CHT in HEK293 cells. hit rate 0.49% among 310,000. B-score at 10 µM;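 active = initial fluorescence not abnormally high and integrated response B-score, plate-corrected, over 3 SD above library mean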
PKA-R2B activ = activators of human PKA-R2B complex. P22694+P31323. PKA-R2B holoenzyme dissociation, Cy5-IP20 fluorescence polarization; R2B truncated from residue 108, S112A mutant; 0% DMSO only, 100% 113 µM cGMP. activation, % at 11.4 µM. hit rate 0.079% among 340,000. AID 504700;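 active = activation above a cutoff set at the mean over all compounds plus 3 SD, cut at about 18% in these data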;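 note: higher means more holoenzyme dissociation and a rise in polarization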
CHT inh conf = human CHT inhibition, confirmatory screen | CHT-expressing cells, choline membrane potential dye; LV-to-AA substituted CHT, HEK293 cells | shares compounds with CHT block | CHT activity remaining % of control (stronger effect = lower value), % at 10 µM | hit rate 70% among 2,400;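 active = choline transporter activity left, mean of duplicates at 10 µM, below buffer-only control mean minus 3 SD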;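 note: depolarization triggered by choline at its EC90 following an EC20 pre-addition; 0% = hemicholinium-3 full block and 100% = buffer-only control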
HEK293 CHT ctr = CHT inhibitor counter-screen hit in parental HEK293 cells | shares compounds with CHT block | membrane potential dye, choline response; active = decrease or increase beyond buffer ±3SD | membrane potential ratio readout (active if shifted either direction beyond buffer ±3SD; no single direction) at 10 µM | hit rate 4% among 2,400;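 note: parental cells lack the transporter so any hit is non-specific; ratio is peak minus trough fluorescence over baseline after EC90 choline challenge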
Starred values were filed as active, the others as inactive; i = inactive; . = no result given.

SMILES	CHT block	ANO1 activ	TMEM16A inh	PKA-R1A act	CHT allo act	PKA-R2B activ	CHT inh conf	HEK293 CHT ctr
Cc1cc(C(=O)NC2CC(C)(C)Cc3c2cnn3-c2ccc(F)cc2)no1 (centres undefined)	i	i	i	-4.8	i	-6.0	.	.
CCCc1cc(=O)n2[nH]c(C)c(-c3ccccc3)c2n1	-5.78*	i	i	6.2	i	-2.6	i	i
COc1ccc(/C=C/C(=O)c2ccc(C(=O)/C=C/c3ccc(OC)c(OC)c3)cc2)cc1OC	.	i	.	0.2	.	9.8	.	.
Cc1ccccc1NC(=O)c1ccc(C)c(S(=O)(=O)N2CCN(C)CC2)c1	-5.66*	i	i	3.8	i	-3.0	59.1%*	i
COc1cccc(/C=C2\SC(=S)N(NC(=O)c3ccncc3)C2=O)c1	-8.67*	i	i	0.2	i	-15.6	5.2%*	i
CN(C)c1cccc2cccc(N(C)C)c12	i	i	i	-12.8	i	-7.5	.	.
CCOC(=O)N1CCc2c(sc3nc(SC(C)C)n(N)c(=O)c23)C1	i	i	i	-6.0	i	-8.3	.	.
Cc1cccc(COC(=O)CCCNC(=O)c2ccc(Cl)cc2)c1	.	i	.	-9.3	.	1.6	.	.
COc1ccc([C@@H]2CC=C(C(=O)O)[C@H](c3ccccc3)N2S(=O)(=O)c2ccccc2C)cc1	i	i	i	2.7	i	-4.2	.	.
Cc1ccc(-n2nc3c(=O)n(C(C)C(=O)NCCCc4ccccc4)nc(C)c3c2C)cc1 (centres undefined)	-5.01*	i	i	8.9	i	-0.9	i	i
Cc1c(NC(=S)NC(=O)c2sc3ccccc3c2Cl)cccc1C(=O)O	i	i	i	1.9	i	2.6	.	.
O=C(NCc1cccnc1)c1ccc(-c2ccc(Cl)cc2)o1	i	i	i	5.8	i	-1.1	.	.
Cc1ccc2nc(NC(=O)CN3C(=O)C4CC=CCC4C3=O)sc2c1 (centres undefined)	-5.2*	i	i	-8.3	i	1.0	i	i
CC1(C)CC(=O)C2=C(C1)OC1=C(C(=O)CC(C)(C)C1)C2c1cc([N+](=O)[O-])cc([N+](=O)[O-])c1O	i	i	i	-0.1	i	-6.7	.	.
Cc1cc(S(=O)(=O)N2CCCC(N(C)CCc3ccccn3)C2)c(C)cc1Cl (centres undefined)	i	i	i	-13.2	i	-3.1	.	.
COC(=O)CSc1[nH]c2ccc(F)cc2c1[N+](=O)[O-]	-7.21*	i	i	-3.9	i	-13.1	15.0%*	i
Cc1cccc(C(=O)Nc2c(C(=O)N(C)C)cnn2-c2ccccc2)c1	i	i	i	-11.3	i	1.2	.	.
Cc1ccc(C)c(OCCC(=O)NCCc2ccc(S(N)(=O)=O)cc2)c1	i	i	i	-1.1	i	-5.9	.	.
CCN(CC)CCCNC(=O)c1cn(CC)c2ccc(S(=O)(=O)N3CCc4ccccc4C3)cc2c1=O	-12.2*	i	i	-1.2	i	-3.7	15.1%*	i
Cc1cc(C)n2nc(CNS(=O)(=O)c3ccc(C)c(C)c3)nc2n1	-6.93*	i	i	-2.9	i	0.5	i	i
CC1(C)C(C=C(Cl)Cl)C1C(=O)Nc1ccc(S(=O)(=O)Nc2ncccn2)cc1 (centres undefined)	-5.06*	i	i	-9.6	i	-1.3	33.0%*	i
O=S(=O)(Nc1nc2ccccc2nc1NCC1CCCO1)c1cc(Cl)ccc1Cl (centres undefined)	-5.55*	i	i	4.0	i	0.1	45.2%*	i
CC(=O)c1ccc(N=C2SCCCN2C(=O)C2CCCC2)cc1	i	i	i	-9.8	i	4.5	.	.
COc1cc(/C=C(/NC(=O)c2ccccc2)C(=O)N2CCOCC2)c([N+](=O)[O-])cc1OC	i	i	i	-1.2	i	0.1	.	.
COC(=O)CSc1nnc(-c2ccc(NS(=O)(=O)c3ccccc3)cc2)o1	-5.91*	i	25*	-9.0	i	-10.7	38.5%*	i
SMILES	CHT block	ANO1 activ	TMEM16A inh	PKA-R1A act	CHT allo act	PKA-R2B activ	CHT inh conf	HEK293 CHT ctr
O=C(O/N=C(/c1ccccc1)c1ccncc1)c1ccc(F)cc1	-9.69*	i	i	.	i	.	i	i
CCOC(=O)C1=C(COC(=O)c2ccc(OC(C)C)cc2)NC(=O)NC1C (centres undefined)	-9.69*	i	i	13.3	i	10.2	2.8%*	i
Cc1ccc(C(=O)NC2CCCCC2)cc1S(=O)(=O)N1CCCC1	-5.98*	i	i	9.4	i	6.0	60.8%*	i
Oc1cccc(NC(=S)Nc2ccc(SC(F)F)cc2)c1	i	i	i	-9.1	i	1.3	.	.
CCCCCCn1c(CN2CCC(C)CC2)nc2c1c(=O)n(C)c(=O)n2C	i	i	i	-6.4	i	-5.2	.	.
COc1ccc(OCCn2c(=N)n(CCO)c3ccccc32)cc1	i	i	i	4.0	i	0.9	.	.
Cc1onc(-c2c(F)cccc2Cl)c1C(=O)OCC(=O)NCc1ccccc1	.	i	.	-7.7	.	1.6	.	.
COc1cc(OC)cc(-c2nc3ccccc3c(=O)n2OC(=O)c2ccccc2C)c1	i	i	i	-5.6	i	-4.9	.	.
COC(=O)C(C)(C)c1cccnc1C#N	.	.	.	-11.2	.	-8.1	.	.
Cn1c(-c2ccncc2)nc2ccccc21	i	i	i	4.9	i	-4.4	.	.
COc1ccccc1C(=O)NC(=S)NNC(=O)c1sc2ccccc2c1Cl	-7.03*	-7.78*	100*	-8.4	i	-1.7	57.8%*	i
Cc1ccccc1CN1C2=NCCN2c2ccccc21	i	i	i	5.9	i	-9.3	.	.
O=C(NCCN1C(=O)S/C(=C/c2cccnc2)C1=O)c1ccc(S(=O)(=O)N2CCCC2)cc1	.	i	.	1.6	.	-9.4	.	.
CCOC(=O)C1=C(C)N=c2s/c(=C/c3cccc([N+](=O)[O-])c3O)c(=O)n2C1c1cc(OC)c(OC)c(OC)c1 (centres undefined)	-9.83*	i	i	-3.2	i	-7.3	28.4%*	i
Oc1ccc(C[C@@H]2CNCCN2CCc2cc(C(F)(F)F)cc(C(F)(F)F)c2)cc1	i	i	i	-4.7	i	5.5	.	.
S=C1NC[C@H](CC2CCCCC2)N1CCCCC1CCCCC1	i	i	i	4.1	i	5.5	.	.
